Results on 40 sequences are retold here after the OligoGym collection.
Further: reference of the scale not given here.

The first test concerns the target ERICH1. The experiment in a line: pooled miR-30 sensor sort-seq; sequence = guide strand. Conditions: shRNA.
For the sequence TTTATTTTTGCTTATTGTGGTG, the sensor-assay potency score (higher = more potent) is -0.386. Regarding TTATGCTTCCTAATTCTTCTTC, the sensor-assay potency score (higher = more potent) stood at 0.311. In the case of AATTGTATCATCTTCCTCGCTG, the sensor-assay potency score (higher = more potent) stood at 0.524.

Consider TTTCATTGGTAATTGTATCATC, for which the sensor-assay potency score (higher = more potent) is -0.447. Turning to TATTGTGGTGCCATCTGTGTGC, the sensor-assay potency score (higher = more potent) came out at 0.019. The sequence TTCATTGCTGCTGTCCTCGGGC yielded a sensor-assay potency score (higher = more potent) of 0.0342.

For the sequence TTATTTTTGCTTATTGTGGTGC, the sensor-assay potency score (higher = more potent) was found to be 0.19.

With TTAACTTAACAGAATGTCCATT, the sensor-assay potency score (higher = more potent) was -0.597.

A further test concerns the target ERMAP. Described as above. Conditions: shRNA.
TTGTAGAAAGAGATGACTCCTG came in with a sensor-assay potency score (higher = more potent) of 0.279. TTCAACTTCAGTTCACTCCGGA registered a sensor-assay potency score (higher = more potent) of 0.912. On to TATTGCAGTACAATGGTCTTGT, for which the sensor-assay potency score (higher = more potent) turned out to be 0.896.

On to TTTGCTCTTCTTTGCTTCCAGA, for which the sensor-assay potency score (higher = more potent) is -0.875. Turning to TTTTGCTCTTCTTTGCTTCCAG, the sensor-assay potency score (higher = more potent) came to 0.153. For the sequence TTTACTCAGATTTCCAACTTGG, the sensor-assay potency score (higher = more potent) was 0.208. In the case of TCAGACATCGGTAAGACCCTTG, the sensor-assay potency score (higher = more potent) turned out to be 0.421. In turn, TAGTAAAGAAGAGTTCACCTTG gave a sensor-assay potency score (higher = more potent) of 0.291.

The sequence TTACACATCTTTGGTCCTCAGA yielded a sensor-assay potency score (higher = more potent) of -0.674. TAGTTCTGAACAAATGACTAGA displayed a sensor-assay potency score (higher = more potent) of -0.0154. The sequence TCTCTCACTAGCACCGTCCTCC displayed a sensor-assay potency score (higher = more potent) of 0.0369. Sequence TTTCTTGACAGCTTTATGGAGT gave a sensor-assay potency score (higher = more potent) of 0.273.

The next test has as its target ESPNL. The test is described as above. Particulars: shRNA.
Consider TGCCACAACAGAACAGTCCCGC, for which the sensor-assay potency score (higher = more potent) is 0.291. For the sequence TTTTACATCTTCTTGAGTGTCC, the sensor-assay potency score (higher = more potent) stood at 0.799. The sequence TGAGTCTGTGAGTACCTCCAGG yielded a sensor-assay potency score (higher = more potent) of -0.966. In turn, TAGCAAACACATGTTCAGCTTC had a sensor-assay potency score (higher = more potent) of 0.322. Consider TTTATTTAGCAAACACATGTTC, for which the sensor-assay potency score (higher = more potent) is -0.167. TTATTTAGCAAACACATGTTCA registered a sensor-assay potency score (higher = more potent) of -0.54.

As to TGCACCAAGAACTTGACGCAGT, the sensor-assay potency score (higher = more potent) was -1.02. In turn, TTACATCTTCTTGAGTGTCCGT yielded a sensor-assay potency score (higher = more potent) of 0.428. For the sequence TACATCTTCTTGAGTGTCCGTC, the sensor-assay potency score (higher = more potent) was found to be 0.148.

In turn, TCGGTGAATGTGACCAGCCAGA had a sensor-assay potency score (higher = more potent) of -1.22. TCCTCTTCTTCCATCCTCCAGG: the sensor-assay potency score (higher = more potent) was -1.74. TTCAGCAGCAGGGACAGGCTGC: the sensor-assay potency score (higher = more potent) was -0.751.

The target in another test is ESR2. The test is described as above. Conditions: shRNA.
For the sequence TTTTATCGATTGTACACTGATT, the sensor-assay potency score (higher = more potent) is -1.06. TAAAAAAGGCCTTACATCCTTC showed a sensor-assay potency score (higher = more potent) of -0.442. Sequence TCCAAGTTAGTGACATTGCTGG displayed a sensor-assay potency score (higher = more potent) of 0.101. TTATGTCCTTGAATGCTTCTTT had a sensor-assay potency score (higher = more potent) of 0.411. On the same count and under the same terms, next, TTACATCCTTCACACGACCAGA: -0.608; TTATCGATTGTACACTGATTTG: -1.64. In turn, TTCCTTTTCAGTGTCTCTCTGT returned a sensor-assay potency score (higher = more potent) of 0.263. On to TTACAGGTAAGGTGTGTTCTAG, for which the sensor-assay potency score (higher = more potent) is -0.694.
